Bioassay records (PubChem BioAssay)
Sfp inh – blocks B. subtilis Sfp PPTase activity; Potency, µM, for the others: largest response in the series, negative = inhibition, usual class: inhibitors; 310,000 tested, 3.5% active; Biochemical Sfp PPTase activity, qHTS;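 also: the enzyme is Sfp with the accession as filed and its product quenches rhodamine fluorescence; 0% = enzyme reaction without inhibitor and -100% = no enzyme wells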
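Compounds were incubated with enzyme (final 15 nM) for 15 min at room temperature before substrate addition started the reaction. Fluorescence at 525 nm excitation, 598 nm emission was recorded immediately and after 30 minutes.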
JMJD2A Tudor – JMJD2A Tudor domain (human) inhibition; AlphaScreen JMJD2A-Tudor / H3K4me3 peptide binding; 390,000 tested, 4.4% active; AID 504339; Potency, µM (top dose mostly 114 µM), for inactives: at the highest dose activity change, negative = inhibition, usual class: inhibitors; also: % is scaled to controls: 0 for no effect and ±100 for the full control effect; nearly all actives have a fitted effect of over 50% in size
BAZ2B block – BAZ2B (human) inhibition; Q9UIF8; AlphaScreen BAZ2B-H3K14Ac peptide displacement; Potency, µM (doses to about 114 µM), inactives show top-dose activity change, negative = inhibition, hits mostly inhibitors; 360,000 tested, 4.4% active; AID 504333; also: % is scaled to controls: 0 for no effect and ±100 for the full control effect; nearly all actives have a fitted effect of over 60% in size
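AlphaScreen luminescence quantifies BAZ2B engagement of H3K14Ac peptide; the protein and biotinylated peptide are both at 50 nM final, buffer PBS pH 7.4 with 0.01% Tween-20, all steps at room temperature.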
G9a inh – blocks human histone lysine methyltransferase G9a. 350,000 tested, 8.8% active. Potency, µM (doses to about 102 µM), inactives show at the top dose activity, negative = inhibition, usual class: inhibitors. G9a H3K9 monomethylation, AlphaScreen, 2 h; also: % is scaled to controls: 0 for no effect and ±100 for the full control effect; nearly all actives have a fitted effect of over 75% in size
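G9a (20 nM) was preincubated 15 min with compound, then reacted 2 h at room temperature with 500 nM biotin-H3K9 peptide and 20 µM SAM. Monomethyl-H3K9 detected by AlphaScreen using anti-H3K9me1 antibody.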
HP1b chromo inh – inhibitors of HP1-beta chromodomain binding to methylated histone tails; P83916; AlphaScreen HP1-beta / biotin-H3K9me3 peptide binding; Potency, µM (titrated, usually from 114 µM), inactives show top-dose activity change, negative = inhibition, usual class: inhibitors; 390,000 tested, 0.56% active; also: nearly all actives have a fitted effect of over 70% in size
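HP1-beta protein (50 nM final) preincubated 30 min at room temperature with biotinylated H3(1-18)K9me3 peptide (50 nM) in PBS pH 7.4, 0.01% Tween-20, then compound added for 30 min. AlphaScreen streptavidin donor/nickel chelate acceptor beads (10 ug/mL final), 30 min dark, luminescence read.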
Starred values were filed as active, the others as inactive; ? = inconclusive; · = not tested or not shown; ! = not confirmed by another sample; [ ] = another dose, or the depositor's remark. Most compounds without a hit are left out; they make up all but 12% or so of the library. Calls follow the shape of the dose curve; as a rule, active = well fitted curve in the direction sought with a large enough effect; inconclusive = small, poorly fitted or top-dose-only effect, or another doubt; inactive = no such curve, though single readings can be large; an effect the other way counts as inactive or inconclusive. Potency is read from the fitted curve at half-maximal effect.

SMILES | Sfp inh | JMJD2A Tudor | BAZ2B block | G9a inh | HP1b chromo inh
CC(C)(C)OC(=O)N1CCC(C(=O)Nc2ccc(C(=O)NCc3ccccc3)cc2)CC1 | · | 1% | · | · | 37%
N=c1n(CCN2CCCCC2)c2ccccc2n1CC(O)c1ccc(Cl)c(Cl)c1 (configuration not stated) | ? | ? | -10% | 18µM* | 25%
COc1ccc([N+](=O)[O-])cc1N1C(=O)c2cccc3cccc(c23)C1=O | -3% | -4% | -23% | ? | 17%
Cc1ccc(NS(=O)(=O)c2cc3c(cc2/C=C/c2ccccc2)NC(=O)CO3)cc1C | · | -9% | · | · | ·
Cc1ccc(NC(=O)N/C=C/c2ccco2)c(C)c1 | -12% | ? | -35% | ? | 2%
O=C(O)CCCCCNc1ccc2nsnc2c1[N+](=O)[O-] | 89µM* | -12% | 13% | 61%[59 µM] | 26%
O=C1C=C(c2ccccc2)C[C@H](c2cccs2)[C@H]1n1nnc([N+](=O)[O-])n1 | -2% | ? | ? | ? | ?
CN(C)c1ccc(CNC(=O)CCc2ccc(S(=O)(=O)N3CCCCCC3)cc2)cc1 | · | 50µM* | 45µM* | 28µM* | -22%
Cc1ccc2[nH]c(=O)c(C(c3nnnn3C(C)(C)C)N(Cc3ccco3)CC3CCCO3)cc2c1 (configuration not stated) | ? | -26% | 11% | -36% | 14%
O=C(Nc1ccc(C(F)(F)F)cc1)c1ccccc1Br | 10% | 35µM* | 0% | 2% | -6%
O=C(/C=C/c1ccc(Cl)cc1Cl)c1ccc[nH]1 | 7% | -33% | -31% | -38% | 6%
O=[N+]([O-])c1ccccc1/C=N/n1c(-c2ccccc2)n[nH]c1=S | -13% | 8.9µM* | ? | · | -28%
c1ccc(C2CSc3ccccc3N2)cc1 (configuration not stated) | 56µM* | ? | ? | 8.9µM* | -12%
CCCCOc1ccc(C2=CSC3=NCCN23)cc1[N+](=O)[O-] | 7% | ? | -26% | ? | -11%
CCNc1ncc2nc(-c3cccs3)c(=O)n(-c3ccc(OC)cc3)c2n1 | 14% | · | · | 15%[12.7 µM] | ·
COc1ccc(/C=C/C(=O)Nc2cc(S(=O)(=O)N3CCOCC3)ccc2N2CCCC2)cc1OC | 15% | -28% | ? | -28% | -9%
CCc1ccc(C2c3[nH]c4ccccc4c3CCN2C(=O)c2cc(C)nn2C)cc1 (configuration not stated) | -6% | ? | ? | 16µM* | -9%
COc1ccc(-c2[nH]ncc2N=Nc2ccccc2)cc1 | ? | 28µM* | 35µM* | 50µM* | ?
O=S(=O)(Nc1ccc(S(=O)(=O)Nc2ccccc2)cc1)c1ccccc1 | -5% | -21% | 2% | -28% | 14%
CSc1ccc(CCNC(=O)CSc2ccsc2[N+](=O)[O-])cc1 | 17% | -24%[57.1 µM] | -29% | 18% | 33%
COc1ccc(-c2nc3c4ccccc4n(CC(=O)N4CCN(c5ccccc5OC)CC4)c(=O)n3n2)cc1 | · | -9% | -1% | -2%[59 µM] | -5%
CC1(C)CC(N2CCN(c3ccccc3)CC2)=CC(=[N+]2CCCC2)C1 | 12% | ? | 5% | 45µM* | 38%
Cc1ccc(N2C(=O)[C@@H]3[C@H](C2=O)[C@H]2C=C(C(=O)c4ccccc4)C=CN2[C@@H]3C(=O)c2ccc(Cl)cc2)cc1 | -14% | -26% | -8% | 2.2µM* | 37%
CN(C)/C=N/c1sc2c(c1C#N)CCCC2 | 45µM* | -32% | ? | 50µM* | 13%
COc1ccc(NC2=C(NC(C)=O)C(=O)c3ccccc3C2=O)cc1 | 1% | -21% | ? | ? | ?
SMILES | Sfp inh | JMJD2A Tudor | BAZ2B block | G9a inh | HP1b chromo inh
COc1ccc(S(=O)(=O)N(CC(C)C)C2CCS(=O)(=O)C2)cc1OC (configuration not stated) | · | -3% | -3% | -3% | 29%
CCOC(=O)c1c(C)[nH]c(C)c1S(=O)(=O)N1CCC(C(=O)Nc2ccccn2)CC1 | · | -15% | -24% | -2%[59 µM] | 5%
CCN1C(=O)/C(=C2/C=Cc3ccccc3N2C)OC1=S | -19% | -25%[11.4 µM] | -29% | 20µM* | 6%
CCOC(=O)c1ccc(N2CCN(c3ccccc3F)CC2)c(NC(=O)Nc2ccc(Cl)c(Cl)c2)c1 | · | -14% | 3% | -2%[59 µM] | -11%
c1ccc2c(c1)NCC1CCCN21 (configuration not stated) | 13% | 50µM* | 45µM* | 2.2µM* | ?
CSCCC(NS(=O)(=O)c1ccccc1)C(=O)Nc1nccs1 (configuration not stated) | · | -21% | 4% | 8.9µM* | 18%
O=C(O)c1cccc([N+](=O)[O-])c1C(=O)Nc1nc2ccccc2s1 | 1% | 3% | -14% | 79µM* | 12%
Cc1cc(S(=O)(=O)NCCCN2CCOCC2)ccc1Br | · | -10% | 4% | -4%[12.7 µM] | 29%
COc1cccc(N=Nc2ccc3cccnc3c2O)c1 | 15% | 14µM* | 13µM* | 7.1µM* | ?
CCc1ccc(C(=O)c2cn(CC(=O)Nc3cc(OC)cc(OC)c3)c3ccc(CC)cc3c2=O)cc1 | · | -10% | 7% | 13%[59 µM] | 26%
Cc1ccc(NC(=O)CSc2ccc(-c3ccco3)nn2)cc1 | 20µM* | -8% | -1% | 40µM* | 8%
Cc1cc(F)ccc1OC1C=CC(c2ccc3c(c2)OCO3)OC1CO (configuration not stated) | 9% | · | · | · | ·
COc1ccccc1NC(=O)CCN1CCCCC1 | · | -12% | 3% | -48%[59 µM] | 13%
CSCCC(C(=O)NCc1cccs1)N1C(=O)c2ccccc2C1=O (configuration not stated) | 5% | -16% | 5% | 8%[59 µM] | 3%
CCNC(=S)NN=C1CCC(C(C)(C)C)CC1 (configuration not stated) | 50µM* | -29% | 79µM* | ? | -8%
CCOc1ccc(C(=O)NCC(=O)Nc2ncccc2C)cc1OCC | · | -5% | -8% | -3%[59 µM] | 22%
Cc1occc1-c1nnc(SCC(=O)Nc2ccccc2)n1C | 12% | -6% | -26% | 8%[12.7 µM] | 20%
Cc1c(Cl)cnc(NC(=O)COC(=O)c2cc3c(s2)CCC(C)C3)c1Cl (configuration not stated) | 9% | -18% | 3% | 35µM* | 10%
Cc1cc(C(=O)NNC(=O)/C=C/c2ccco2)c(C)o1 | · | 45µM* | ? | 22µM* | ?
c1ccc(Nc2nc(N3CCCC3)nc(N3CCOCC3)n2)cc1 | · | -19% | · | · | 35%
CC(C)(C)c1ccc(OCCOc2ccc(C(C)(C)C)cc2NC=O)c(NC=O)c1 | 56µM* | -18% | -14% | -9%[0.501 µM] | 22%
Cc1ccc(/C=N/n2c(C3CCCCC3)n[nH]c2=S)o1 | -29% | 10µM* | -37% | 2µM* | ?
